Source: PubChem BioAssay (EPA / NIEHS)
Results filed as inconclusive are left out. The source holds several records for some structures; these can differ, active in one and inactive in another. Activity calls are given as the source filed them. How the source made its calls: active means hit-call score of the fitted dose curve at least 0.9, where 1 is the maximum; inconclusive means response in the unintended direction; inactive means score below 0.9.

Legend:
[1] = TOX21_p53_BLA_p2_viability: Viability Assessment in the Tox21 HCT-116 p53 Agonism Beta-lactamase Assay, Phase 2 (AID 2283591);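 further: compound exposure lasted 16 h at 37 °C; actives lower the ATP signal meaning cytotoxicity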
Procedure, shortened: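 HCT-116 p53-bla cells (4000/well) rested 5 h at 37C, then received compounds in DMSO (217-fold dilution) for 16 h at 37C, 5% CO2. After the CCF4 read, CellTiter-Glo was added; ATP luminescence was read after 30 min at room temperature.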

[2] = molecular target: Cellular tumor antigen p53 (Homo sapiens) (UniProt P04637); experiment: TOX21_p53_BLA_p3_ratio: Tox21 HCT-116 p53 Agonism Beta-lactamase Assay, Ratio, Phase 3 (AID 2283596)
Procedure, shortened: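 HCT116 p53-bla cells (4000/well) given compound in DMSO (217-fold dilution) after 5 h, incubated 16 h at 37C. CCF4-AM substrate 2 h at room temperature; 460/530 nm emission ratio, gain fitted against DMSO.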

[3] = TOX21_p53_BLA_p4_viability: Viability Assessment in the Tox21 HCT-116 p53 Agonism Beta-lactamase Assay, Phase 4 (AID 2283597);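 further: hits lower the luminescence signal meaning cytotoxicity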
Procedure, shortened: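 HCT116 p53-bla cells (4000/well) rested 5 h at 37C, then received compounds in DMSO (217-fold dilution) for 16 h at 37C, 5% CO2. CellTiter-Glo was added after the CCF4-AM read, and luminescence was read after 30 min at room temperature.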

[4] = molecular target: Cellular tumor antigen p53 (Homo sapiens) (UniProt P04637); experiment: TOX21_p53_BLA_p5_ratio: Tox21 HCT-116 p53 Agonism Beta-lactamase Assay, Ratio, Phase 5 (AID 2283599)
Procedure, shortened: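 HCT-116 cells carrying a p53-inducible beta-lactamase reporter were seeded at 4000 cells/well and dosed after 5 h with compound in DMSO (217-fold dilution). After 16 h at 37C, CCF4-AM substrate was added for 2 h, and the 460/530 nm emission ratio was scored as gain-of-signal versus DMSO.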

[5] = TOX21_p53_BLA_p5_viability: Viability Assessment in the Tox21 HCT-116 p53 Agonism Beta-lactamase Assay, Phase 5 (AID 2283600)
Procedure, shortened: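 Cells were plated at 4000/well, rested 5 h at 37C, then given compounds in DMSO (217-fold dilution) for 16 h at 37C, 5% CO2. Following the CCF4-AM beta-lactamase read, CellTiter-Glo was added and luminescence was read after 30 min at room temperature.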

[6] = molecular target: Cellular tumor antigen p53 (Homo sapiens) (UniProt P04637); experiment: TOX21_p53_BLA_p4_ratio: Tox21 HCT-116 p53 Agonism Beta-lactamase Assay, Ratio, Phase 4 (AID 2283601)
Procedure, shortened: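 HCT116 cells carrying an inducible beta-lactamase reporter were plated at 4000 cells/well, rested 5 h, then exposed to compounds in DMSO (217-fold dilution) for 16 h at 37C. CCF4-AM substrate was loaded 2 h at room temperature; 460/530 nm emission ratio scored gain-of-signal versus DMSO.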

[7] = molecular target: Thyroid hormone receptor alpha (Rattus norvegicus) + Thyroid hormone receptor beta (Rattus norvegicus) (UniProt P18113+P63059); experiment: TOX21_TR_LUC_GH3_Antagonist_Followup: Tox21 GH3 Thyroid Hormone Receptor Antagonism Luciferase Follow-Up Assay (AID 2283942)
Procedure, shortened: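 Rat pituitary GH3 cells with a TRα/TRβ-driven luciferase reporter, 5 h attachment, then 15 concentrations (92 uM to 5nM final) plus 1.0 nM T3 agonist, 24 h at 37C/5% CO2. ONE-Glo luminescence; signal change fitted against DMSO baseline.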

[8] = molecular target: THRB (gene 7068) (UniProt P10828); experiment: TOX21_TRB_BLA_Antagonist_Followup_ratio: Tox21 Thyroid Hormone Receptor beta Antagonism Beta-lactamase (BLA) Follow-Up Assay, Ratio (AID 2283958)
Procedure, shortened: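 In this antagonist-mode follow-up, a stably integrated GAL4-TRβ LBD fusion drives a UAS-beta-lactamase reporter in HEK293T cells. Loss of ratio signal relative to DMSO after 18 h treatment indicates activity; parallel CellTiter-Glo flags cytotoxicity.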

[9] = TOX21_TRB_BLA_Antagonist_Followup_viability: Viability Assessment in the Tox21 Thyroid Hormone Receptor beta Antagonism Beta-lactamase (BLA) Follow-Up Assay (AID 2283961)
Procedure, shortened: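 HEK293T cells stably expressing GAL4-DBD/human TRβ-LBD with UAS-bla reporter, 3,000 cells/well in phenol red-free DMEM, 2% charcoal-stripped FBS. Compounds at 11 concentrations in triplicate, 18 h at 37C/5% CO2; viability by CellTiter-Glo luminescence after 30 min at room temperature.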

[10] = molecular target: THRB (gene 7068) (UniProt P10828); experiment: TOX21_TRB_COA_Antagonist_Followup_ratio: Tox21 Thyroid Hormone Receptor beta Antagonism through Coactivator Recruitment Follow-Up Assay, Ratio (AID 2283967)
Procedure, shortened: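 Cell-free TR-FRET coactivator recruitment with GST-tagged TRβ LBD (5.0 nM) and fluorescein-labeled SRC-2 peptide (200 nM) detected by terbium anti-GST antibody (2 nM). The 520:495 nm emission ratio was normalized to DMSO (0%) and T3 (100%).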

[11] = molecular target: Retinoic acid receptor RXR-alpha (Homo sapiens) (UniProt P19793); experiment: TOX21_TR_RXR_BLA_Antagonist_Followup_ratio: Tox21 Thyroid Hormone Receptor beta Retinoid X Receptor alpha (RXRa) Antagonism Beta-lactamase (BLA) Follow-Up Assay, Ratio (AID 2283972)
Procedure, shortened: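 RXRa-UAS-bla HEK293T cells in phenol red-free DMEM with 2% charcoal-stripped FBS; compounds at 11 concentrations in triplicate, 16 h at 37C. LiveBLAzer FRET-B/CCF4-AM substrate 2 h at room temperature; read as 460:530 nm ratio versus DMSO.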

[12] = TOX21_TR_RXR_BLA_Antagonist_Followup_viability: Viability Assessment in the Tox21 Thyroid Hormone Receptor beta Retinoid X Receptor alpha (RXRa) Antagonism Beta-lactamase (BLA) Follow-Up Assay (AID 2283979)
Procedure, shortened: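 RXRa-UAS-bla HEK293T cells seeded 2,500/well in phenol red-free DMEM with 2% charcoal-stripped FBS, attached 5 h, then exposed to compounds at 11 concentrations in triplicate for 16 h at 37C/5% CO2. Viability read by CellTiter-Glo ATP luminescence; bidirectional fit versus DMSO.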

Measured: AC50

Cellular tumor antigen p53 (Homo sapiens), sequence (P04637 whole entry, looked up): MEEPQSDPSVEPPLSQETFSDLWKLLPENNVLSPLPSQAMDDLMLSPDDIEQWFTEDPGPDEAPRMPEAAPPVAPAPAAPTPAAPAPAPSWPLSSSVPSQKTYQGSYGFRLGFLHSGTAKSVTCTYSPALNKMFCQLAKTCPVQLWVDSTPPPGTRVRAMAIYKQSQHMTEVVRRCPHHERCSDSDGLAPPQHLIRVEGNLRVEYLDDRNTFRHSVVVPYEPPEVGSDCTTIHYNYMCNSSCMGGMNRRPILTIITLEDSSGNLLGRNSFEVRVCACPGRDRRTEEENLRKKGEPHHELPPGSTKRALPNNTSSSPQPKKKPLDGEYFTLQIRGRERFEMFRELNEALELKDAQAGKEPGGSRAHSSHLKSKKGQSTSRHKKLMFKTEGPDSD
THRB (gene 7068), sequence (P10828 whole entry, looked up, the tested form may be a part): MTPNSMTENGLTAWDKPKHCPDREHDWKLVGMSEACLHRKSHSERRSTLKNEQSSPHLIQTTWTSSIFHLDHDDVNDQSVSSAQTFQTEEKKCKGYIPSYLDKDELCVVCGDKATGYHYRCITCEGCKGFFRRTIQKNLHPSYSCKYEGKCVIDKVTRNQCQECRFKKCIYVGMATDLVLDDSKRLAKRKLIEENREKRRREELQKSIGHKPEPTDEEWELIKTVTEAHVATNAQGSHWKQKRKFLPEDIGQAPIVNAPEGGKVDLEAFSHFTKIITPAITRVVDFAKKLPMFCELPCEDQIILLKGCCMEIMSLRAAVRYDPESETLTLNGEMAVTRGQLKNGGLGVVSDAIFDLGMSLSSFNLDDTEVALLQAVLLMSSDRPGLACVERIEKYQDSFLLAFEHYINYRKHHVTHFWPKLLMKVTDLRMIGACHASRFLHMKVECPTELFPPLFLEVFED
Retinoic acid receptor RXR-alpha (Homo sapiens), sequence (P19793 whole entry, looked up): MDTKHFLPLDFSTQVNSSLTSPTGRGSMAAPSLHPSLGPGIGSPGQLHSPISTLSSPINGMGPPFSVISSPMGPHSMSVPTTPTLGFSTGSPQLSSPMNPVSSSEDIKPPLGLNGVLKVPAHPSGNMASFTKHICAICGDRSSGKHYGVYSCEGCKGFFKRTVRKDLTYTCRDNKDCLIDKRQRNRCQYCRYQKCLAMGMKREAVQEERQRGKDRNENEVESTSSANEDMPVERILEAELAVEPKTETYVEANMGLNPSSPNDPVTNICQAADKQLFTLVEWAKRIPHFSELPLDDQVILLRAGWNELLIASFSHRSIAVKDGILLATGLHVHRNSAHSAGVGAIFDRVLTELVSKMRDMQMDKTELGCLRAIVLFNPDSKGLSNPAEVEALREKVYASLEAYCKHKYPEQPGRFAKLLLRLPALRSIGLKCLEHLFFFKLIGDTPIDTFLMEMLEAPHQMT

CCOC(=O)[C@H](CCc1ccccc1)N[C@@H](C)C(=O)N1C(=O)N(C)C[C@H]1C(=O)O
inactive: [1] | [2] | [3] | [4] | [5]

Cc1cc(C(=O)O)ccc1[N+](=O)[O-]
inactive: [1] | [2] | [3] | [4]

Nc1ncnc2c1ncn2[C@H]1CC[C@@H](CO)O1
inactive: [1] | [2] | [3] | [4] | [5] | [6]

CC(=C(CCOC(=O)C(C)C)SSC(CCOC(=O)C(C)C)=C(C)N(C=O)Cc1cnc(C)nc1N)N(C=O)Cc1cnc(C)nc1N
inactive: [1] | [2] | [3] | [4] | [5] | [6]

CS(=O)(=O)OCCCNCCCOS(C)(=O)=O
inactive: [1] | [2] | [3] | [4] | [5]

O=C(O)c1c(Cl)cccc1Cl
inactive: [1] | [2] | [3] | [4] | [5]

CC12CC3CC(C)(C1)CC(N)(C3)C2
inactive: [1] | [2] | [3] | [4] | [6]

NCCCCCC(=O)O
inactive: [1] | [2] | [3] | [4] | [5] | [6]

CN1CCCN=C1/C=C/c1cccs1
inactive: [1] | [2] | [3]

CN(C)CC/C=C1/c2ccccc2COc2ccc(CC(=O)O)cc21
inactive: [1] | [2] | [3] | [4] | [5] | [6]

CC(C)(C)C(=O)CC(=O)C(C)(C)C
inactive: [1] | [2] | [3] | [4]

Cc1ncc(CO)c(C=O)c1O
inactive: [1] | [2] | [3] | [4] | [5] | [6]

Cc1nc2n(c(=O)c1CCN1CCC(c3noc4cc(F)ccc34)CC1)CCC[C@H]2O
inactive: [1] | [2] | [3] | [4] | [5] | [6]

CC(C)SCc1ccco1
inactive: [1] | [2] | [3] | [4]

Nc1nc(/C(=C/CC(=O)O)C(=O)N[C@@H]2C(=O)N3C(C(=O)O)=CCS[C@H]23)cs1
inactive: [1] | [2] | [3] | [4]

C1COC1
inactive: [1] | [2] | [3] | [4] | [5]

CC[C@@]1(O)C[C@@H]2CN(CCc3c([nH]c4ccccc34)[C@@](C(=O)OC)(c3cc4c(cc3OC)N(C)[C@H]3[C@@](O)(C(=O)OC)[C@H](OC(C)=O)[C@]5(CC)C=CCN6CC[C@]43[C@@H]65)C2)C1
inactive: [1] | [2] | [3] | [4] | [5] | [9] | [10] | [11] | [12]
active: [4] 17.3 nM | [7] 17.5 µM | [8] 73.4 nM

O.O=C([O-])CC([S-])C(=O)[O-].[Au+].[Na+].[Na+] (centres undefined)
inactive: [1] | [2] | [3] | [4]

O=c1[nH]c2ccc(Cl)cc2o1
inactive: [1] | [2] | [3] | [4] | [5] | [6]

NS(=O)(=O)c1cc2c(cc1Cl)NC=NS2(=O)=O
inactive: [1] | [2] | [3] | [4] | [5] | [6]

SCCCCCCCCS
inactive: [1] | [2] | [3] | [4]

N[C@@H](CSSC[C@H](N)C(=O)O)C(=O)O
inactive: [1] | [2] | [3] | [4] | [5] | [6]

CCCC(=O)OC(=O)CCC
inactive: [1] | [2] | [3] | [4] | [5] | [6]

C[C@@]12CCC[C@H]1[C@@H]1CC[C@H]3C[C@@H](O)CC[C@]3(C)[C@H]1CC2
inactive: [1] | [2]

BrCCCCCBr
inactive: [1] | [2] | [3] | [4] | [5] | [6]

CC(C)Cc1nccs1
inactive: [1] | [2] | [3] | [4]

CC(C)[N+]1(C)[C@@H]2CC[C@H]1CC(OC(=O)C(CO)c1ccccc1)C2 (some centres undefined)
inactive: [1] | [2] | [3] | [4] | [5] | [6]

CN(C)CCCN1c2ccccc2C(C)(C)c2ccccc21
inactive: [1] | [2] | [4]

CC=CC1=C(C(=O)O)N2C(=O)[C@@H](NC(=O)[C@H](N)c3ccc(O)cc3)[C@H]2SC1
inactive: [1] | [2] | [4] | [5] | [6]

NC(=O)NC(=O)Cc1ccccc1
inactive: [1] | [2] | [3] | [4] | [6]

Cc1c(I)c(=O)n(-c2ccccc2)n1C
inactive: [1] | [2] | [4] | [5] | [6]

ClC1=C(Cl)C1(Cl)Cl
inactive: [1] | [2] | [3] | [5] | [6]

CCO[Si](OCC)(OCC)OCC
inactive: [1] | [2] | [3] | [4] | [6]

CCCCCCCCCCCCCCCCSCC(COC)COP(=O)([O-])OCC[N+](C)(C)C (centres undefined)
inactive: [1] | [2] | [3] | [6]

CCN(CC)CCOC(=O)C(Cc1cccc2ccccc12)CC1CCCO1 (centres undefined)
inactive: [1] | [2] | [3] | [6]

O=C1OC(CN2CCOCC2)CN1N=Cc1ccc([N+](=O)[O-])o1 (centres undefined)
inactive: [1] | [2] | [4] | [5] | [6]

C=C[Si](OC(=C)C)(OC(=C)C)OC(=C)C
inactive: [1] | [2] | [4] | [5]

Oc1ccc(C2(c3ccc(O)cc3)CC3CC2C2CCCC32)cc1 (centres undefined)
inactive: [2]
active: [1] 64.1 µM | [3] 55.4 µM | [6] 83.1 µM

CCCCCC
inactive: [1] | [2] | [4] | [6]

OCC1(CO)COCOC1
inactive: [1] | [2] | [4] | [5] | [6]

CC[N+](C)(C)c1cccc(O)c1
inactive: [1] | [2] | [4] | [6]

ClCC=CCCl
inactive: [1] | [2] | [3] | [4] | [6]

CCCCCCCCCCCCCCCCCC(=O)[O][Al]
inactive: [1] | [2] | [4] | [5] | [6]

COc1ccc(Br)c(C)c1
inactive: [1] | [2] | [3] | [6]

Cc1cccc(C)c1NC(=O)C1CCCCN1C (centres undefined)
inactive: [1] | [2] | [4] | [5]

O=Cc1cccc([N+](=O)[O-])c1
inactive: [1] | [2] | [3] | [4] | [6]

Cn1c(=O)c2c(ncn2CC(O)CO)n(C)c1=O (centres undefined)
inactive: [1] | [2] | [3] | [4] | [6]

CN1C(=O)C[C@@H](C(=O)N[C@@H](Cc2cnc[nH]2)C(=O)N2CCC[C@H]2C(N)=O)NC1=O
inactive: [1] | [2] | [4] | [5] | [6]

O=C(O)CNC(=O)c1ccccc1I
inactive: [1] | [2] | [4] | [5]

CCOc1ccc(NC(=S)Nc2ccc(OCC)cc2)cc1
inactive: [1] | [2] | [3] | [6]

O=C(O)COc1ccc2ccccc2c1
inactive: [1] | [2] | [4] | [5] | [6]

CC(O)CN(CCCN(C)C)CCCN(C)C (centres undefined)
inactive: [1] | [2] | [4] | [5] | [6]

CC(O)CO (centres undefined) (tested in a mixture with another compound)
inactive: [1] | [2] | [3] | [6]
